Experiment [1] is described as follows: Quantitative High-Throughput drug screen in 47 multiple myeloma cell lines against the NCATS MIPE library collection: Delta47_JCRB cell viability assay (AID 1918925; further: nearly all actives have a fitted effect of over 45% in size; further: potency means the concentration at half of the fitted maximal effect). The essentials:
(§1)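 Myeloma cells (500 per well) were exposed to MIPE 4.0 compounds by pin transfer and incubated 48 hours at 37C, 5% CO2. Viability was read as ATP by CellTiter-Glo luminescence, normalised to DMSO (100%) and media-only (0%) wells.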

A short description of experiment [2]: Quantitative High-Throughput drug screen in 47 multiple myeloma cell lines against the NCATS MIPE library collection: EJM_DSMZ cell viability assay (AID 1918926; further: nearly all actives have a fitted effect of over 30% in size; further: potency means the concentration at half of the fitted maximal effect). The method in brief:
as §1

A short description of experiment [3]: Quantitative High-Throughput drug screen in 47 multiple myeloma cell lines against the NCATS MIPE library collection: AMO1_DSMZ cell viability assay (AID 1918927; further: nearly all actives have a fitted effect of over 30% in size; further: potency means the concentration at half of the fitted maximal effect). The method in brief: as §1
Experiment [4] is described as follows: Quantitative High-Throughput drug screen in 47 multiple myeloma cell lines against the NCATS MIPE library collection: ARP1_JJKsccF8 cell viability assay (AID 1918928; further: nearly all actives have a fitted effect of over 40% in size; further: potency means the concentration at half of the fitted maximal effect). The method in brief:
(§2)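 Each line was plated at 500 cells/well and treated 48 h with library drugs. Viability came from CellTiter-Glo luminescence relative to DMSO and cell-free medium controls.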

Experiment [5] can be described thus: Quantitative High-Throughput drug screen in 47 multiple myeloma cell lines against the NCATS MIPE library collection: ARD_JJKsccE7 cell viability assay (AID 1918929; further: potency means the concentration at half of the fitted maximal effect). The essentials:
as §1

Experiment [6] in a line: Quantitative High-Throughput drug screen in 47 multiple myeloma cell lines against the NCATS MIPE library collection: Karpas620_DSMZ cell viability assay (AID 1918959). Further: nearly all actives have a fitted effect of over 30% in size. Further: potency means the concentration at half of the fitted maximal effect. The method in brief:
(§3)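 Steps: seed 500 cells per well; pin-transfer MIPE 4.0 library; incubate 48 h at 37C, 5% CO2, humidified; add CellTiter-Glo, 5 min room temperature; read luminescence.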

Experiment [7] is described as follows: Quantitative High-Throughput drug screen in 47 multiple myeloma cell lines against the NCATS MIPE library collection: KMM1_JCRB cell viability assay (AID 1918960). Further: nearly all actives have a fitted effect of over 30% in size. Further: potency means the concentration at half of the fitted maximal effect. The essentials: as §2
Experiment [8] can be described thus: Quantitative High-Throughput drug screen in 47 multiple myeloma cell lines against the NCATS MIPE library collection: KHM11_PLB cell viability assay (AID 1918962). Further: nearly all actives have a fitted effect of over 35% in size. Further: potency means the concentration at half of the fitted maximal effect. The method in brief: as §3
Experiment [9] can be described thus: Quantitative High-Throughput drug screen in 47 multiple myeloma cell lines against the NCATS MIPE library collection: JIM3_ECACC cell viability assay (AID 1918963; further: nearly all actives have a fitted effect of over 35% in size; further: potency means the concentration at half of the fitted maximal effect). The method in brief:
as §3

Experiment [10] in a line: Quantitative High-Throughput drug screen in 47 multiple myeloma cell lines against the NCATS MIPE library collection: INA6_PLB cell viability assay (AID 1918965; further: nearly all actives have a fitted effect of over 55% in size; further: potency means the concentration at half of the fitted maximal effect). The method in brief:
(§4)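 CellTiter-Glo luminescence (ATP) after 48 h compound exposure, 37C/5% CO2; 500 cells/well; MIPE 4.0 approved/investigational drugs pinned in; DMSO = 100%, media only = 0% viability.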

The nature of experiment [11]: Quantitative High-Throughput drug screen in 47 multiple myeloma cell lines against the NCATS MIPE library collection: H1112_PLB cell viability assay (AID 1918967; further: nearly all actives have a fitted effect of over 30% in size; further: potency means the concentration at half of the fitted maximal effect). The method in brief:
as §1

A short description of experiment [12]: Quantitative High-Throughput drug screen in 47 multiple myeloma cell lines against the NCATS MIPE library collection: JJN3_DSMZ cell viability assay (AID 1918966; further: nearly all actives have a fitted effect of over 50% in size; further: potency means the concentration at half of the fitted maximal effect). The method in brief:
as §1

Experiment [13] can be described thus: Quantitative High-Throughput drug screen in 47 multiple myeloma cell lines against the NCATS MIPE library collection: JIM1_ECACC cell viability assay (AID 1918964; further: potency means the concentration at half of the fitted maximal effect). The essentials:
as §1

Experiment [14] is described as follows: Quantitative High-Throughput drug screen in 47 multiple myeloma cell lines against the NCATS MIPE library collection: Karpas417_ECACC cell viability assay (AID 1918961). The note with it: Karpas417 myeloma viability, CellTiter-Glo ATP luminescence, 48 h; viability (% of DMSO): at 45.8 µM (top of the series). The method in brief:
as §4

Results filed as inconclusive are left out. Active and inactive are the calls of the source. The call rests on the fitted dose curve; in most records, active means well fitted curve in the direction sought with a large enough effect; inconclusive means small, poorly fitted or top-dose-only effect, or another doubt; inactive means no such curve, though single readings can be large; an effect the other way counts as inactive or inconclusive.

`CNC1[C@H](O)C(O[C@@H]2C(O)C(O[C@H]3O[C@H]([C@@H](C)NC)CC[C@H]3N)[C@@H](N)C[C@H]2N)OC[C@]1(C)O` (stereo partly drawn): the Potency entry in [1], in [2], in [3], in experiment [4], in experiment [5] and in experiment [6] was “inactive” each time. Also, the Potency result in experiment [7], in experiment [8], in [9], in experiment [10] and in experiment [11] was “inactive” throughout.
With `O=C(c1ccc(C=Cc2n[nH]c3ccccc23)cc1)N1CCNCC1`, the Potency in experiment [1] is 3.32 µM (active); in experiment [2], 20.9 µM (active); in experiment [4], 13.2 µM (active); in [5], 1.32 µM (active); in [7] it was 5.26 µM (active); in [8], 0.833 µM (active). Moreover, the Potency was 3.32 µM (active) in [10] and 18.7 µM (active) in experiment [12].
Turning to `CN(C(Cc1ccc(OS(=O)(=O)c2cccc3cnccc23)cc1)C(=O)N1CCN(c2ccccc2)CC1)S(=O)(=O)c1cccc2cnccc12` (stereo not drawn), the Potency is 5.26 µM (active) in [1]; 8.33 µM (active) in experiment [3]; 5.9 µM (active) in [5]; 5.9 µM (active) in experiment [6]; 6.62 µM (active) in experiment [9]; 1.87 µM (active) in experiment [13]. Further, the Potency in [10] was 3.72 µM (active); in [12], 5.9 µM (active); in experiment [11], 8.33 µM (active).
As to `COc1cc(Cl)cn2c(-c3cccc(NC4CNC4)n3)cnc12`, the Potency in experiment [1] was 20.9 µM (active); in experiment [3], 5.26 µM (active); in experiment [5] it was 16.6 µM (active); in experiment [7] it was 16.6 µM (active); in experiment [8] it was 18.7 µM (active); in [13], 4.18 µM (active). For the same molecule, the Potency result in experiment [4] was “inactive”.
Turning to `Cc1ccc(NC(=O)Nc2cc(C(F)(F)F)ccc2F)cc1Nc1ccc2c(c1)NC(=O)C2=Cc1ccc[nH]1`, the Potency in experiment [1] was 4.69 µM (active); in experiment [2], 26.4 µM (active); in experiment [3] it was 4.18 µM (active); in experiment [5] it was 3.32 µM (active); in experiment [6] it was 5.26 µM (active); in [7], 5.9 µM (active). Further, the Potency was 7.43 µM (active) in experiment [8]; 4.18 µM (active) in [9]; 4.18 µM (active) in experiment [13]; 4.18 µM (active) in experiment [10]; 23.5 µM (active) in experiment [12]; 11.8 µM (active) in experiment [11].
For `C=C1[C@H](n2cnc3c(=O)[nH]c(N)nc32)C[C@H](O)[C@H]1CO`, the Potency in experiment [1] is 3.32 µM (active); in [3], 18.7 µM (active); in experiment [5] it was 9.35 µM (active); in experiment [7], 18.7 µM (active); in [8] it was 4.69 µM (active); in experiment [10], 11.8 µM (active). For the same molecule, the Potency in experiment [11] was 11.8 µM (active). The Potency entry in experiment [2] and in experiment [12] was “inactive” throughout.
`CON(C)C(=O)N1N=C(c2cc(F)ccc2F)S[C@]1(CCCN)c1ccccc1`: the Potency entry in [1], in [2], in experiment [9], in experiment [10] and in experiment [11] was “inactive” throughout. For the same molecule, the Potency in [3] and in experiment [5] was 0.001 µM (active) in each case.
As to `Oc1cc(O)cc(C=Cc2ccc(O)c(O)c2)c1`, the Potency was 4.69 µM (active) in experiment [1]; 20.9 µM (active) in experiment [2]; 9.35 µM (active) in [5]; 5.26 µM (active) in experiment [6]; 13.2 µM (active) in experiment [7]; 14.8 µM (active) in experiment [9]. The values for the Potency in [10], in [12] and in experiment [11] were 2.96 µM (active), 16.6 µM (active) and 13.2 µM (active), respectively.
With `CCCCC[C@H](O)C=C[C@H]1[C@H](O)CC(=O)[C@H]1CCCCCCC(=O)O`, the Potency entry in experiment [1], in experiment [2], in [3], in [5], in experiment [6] and in experiment [7] was “inactive” throughout. Further, the Potency result in experiment [13] and in experiment [11] was “inactive” in each case. In addition, in experiment [12], the Potency is 7.43 µM (active).
On to `C[C@H]1O[C@@H](n2cc(F)c(=O)[nH]c2=O)[C@H](O)[C@H]1O`, for which the Potency in experiment [1] is 14.8 µM (active); in [5], 1.32 µM (active); in [7] it was 5.26 µM (active); in [9], 11.8 µM (active); in experiment [10] it was 13.2 µM (active). Moreover, the Potency entry in experiment [2], in experiment [4], in experiment [14] and in experiment [12] was “inactive” throughout.
As for `CN1[C@H]2CC[C@H]1CC(OC(=O)c1c[nH]c3ccccc13)C2` (stereo partly drawn), the Potency in experiment [1] is 4.18 µM (active). Moreover, the Potency result in experiment [2], in experiment [3], in experiment [6], in experiment [7], in experiment [9] and in [13] was “inactive” in each case. For the same molecule, the Potency entry in experiment [10] was “inactive”.

Source of the values: PubChem BioAssay (NCATS).
